Test results as given in PubChem BioAssay.
Records with an inconclusive call do not appear. Calls of active or inactive are those of the source.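 Rule for the calls, unless noted: active = viability at or below 10% of carrier control in both of two separate runs; inconclusive = viability at or below 10% in only one of the two runs; inactive = the rest.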

Experiments:
[1] = Her2 expression decrease, cell viability multiplex – SKBR3 breast tumor cells, AlphaScreen, ATP viability, primary screen (AID 461;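 active = Her2 level under about 52% in both replicate screens, with viability over 70% of control, limit read from the data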;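 for Her2 level: lower value means less Her2 protein in the cells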;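 for viability: percent of carrier control wells set as 100% viability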); settings: SKBR3 Her2 protein level, 18-24 h, measured here: SKBR3 viability, ATP luminescence, at 10 µM
[2] = target: Receptor tyrosine-protein kinase erbB-2 (Homo sapiens) (UniProt P04626); test: as above; settings: 18-24 h, at 10 µM, stronger effect = lower value
[3] = reduced viability of SK-BR-3 breast cancer cells – cell-based, 24 h, human, pilot screen (AID 572); settings: SK-BR-3 viability, CellTiter-Glo luminescence, at 10 µM, stronger effect = lower value;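 note: compound exposure lasted between 18 and 24 h rather than exactly 24 h; 100% = carrier-treated control wells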
[4] = HUVEC growth inhibition – cell-based, human, primary screen (AID 575;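 active = viability at or below 30% in both replicate assays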;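 note: 100% = median of untreated cell wells with 0.1% DMSO on each plate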); settings: HUVEC proliferation, CellTiter-Glo luminescence, 72 h; at 10 µM; stronger effect = lower value
[5] = H69AR cell proliferation blockers – human, duplicate replicates, primary screen (AID 580;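 active = viability at or under a set limit in both replicates, limit being median viability minus 3 SD, cut at about 48% in these data, passing the limit was not always enough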;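 note: 100% = mean luminescence of untreated wells and 0% = no signal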); settings: H69AR lung tumor cells viability, ATP luminescence, 72 h; at 10 µM; stronger effect = lower value
[6] = MRP1 drug-resistance reversers in H69AR cells – cell-based, doxorubicin co-treatment, pilot screen (AID 601;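 active = viability loss from added drug above about 55%, and viability with drug at most 40%, in both replicates, limit read from the data, passing the limit was not always enough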); settings: CellTiter-Glo, 72 h, at 10 µM; for differential viability (reversal): stronger effect = higher value
[7] = yeast transport mutant growth inhibition pilot in 384-well plates, post-Golgi transport modulator project (AID 636; in the data active = inhibition above about 31%); settings: absorbance 615 nm, about 18 h, stronger effect = higher value
[8] = growth suppression of yeast trafficking mutant, preliminary HTS, modulators of trafficking downstream of Golgi apparatus project, 1536-format plate, OD 615 nm (AID 637; in the data active = inhibition above about 30%); settings: yeast transport mutant growth, absorbance 615 nm, 18 h; stronger effect = higher value
[9] = S. cerevisiae growth inhibition in permissive medium (OD615), pilot counter-assay for S. cerevisiae lifespan shortening project, permissive growth control (AID 705;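 active = growth inhibition above 25% in both replicates, a cutoff set 3 SD above the mean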); settings: OD615, 24 h, at 10 µM, stronger effect = higher value
[10] = S. cerevisiae growth inhibition in restrictive medium, OD615, pilot screen, restrictive growth control, yeast lifespan reduction project (AID 706;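 active = growth inhibition above a set limit, 3 SD over mean compound inhibition, in both replicates, cut at about 43% in these data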;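 note: modified DeaD lifespan yeast strain shifted to restrictive glucose medium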); settings: OD615, 48 h, at 10 µM, stronger effect = higher value
[11] = doxorubicin toxicity protection in MRP-1 cells – H69AR cells, CellTiter-Glo, duplicate, MRP-1 activator project, pilot screen (AID 807;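 active = viability increase at or above a cutoff of the median across tested compounds plus 3 SD, cut at about 8.5% in these data, passing the limit was not always enough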;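 note: compound pretreatment 18-22 h then 72 h combined with doxorubicin; 0% = doxorubicin alone and 100% = vehicle without doxorubicin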); settings: H69AR viability with doxorubicin, CellTiter-Glo luminescence; at 10 µM; stronger effect = higher value
[12] = viability of HCT116 without oncogenic beta-catenin – human colon tumor cells, pilot screen (AID 823;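 active = cell viability at or below a set limit in both duplicate runs, the limit being the all-compound median minus 4 SD, cut at about 23% in these data, passing the limit was not always enough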;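 note: 0% = wells killed by 20 µM Hyamine and 100% = untreated DMSO cell wells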); settings: HCT116 beta-catenin knockout viability, CellTiter-Glo, 60 h; at 10 µM; stronger effect = lower value
[13] = viability of PTEN-null HCT116 cells – cell-based, HCT116 clonal line, CellTiter-Glo, pilot screen (AID 824;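 active = viability at or below 27.92% in each of two runs, the all-compound median minus 4 SD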;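 note: 0% = 20 µM Hyamine control and 100% = vehicle cell control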); settings: HCT116 PTEN-deleted viability, 60 h, at 10 µM, stronger effect = lower value
[14] = RAM pathway blockade in budding yeast – dse1pr::URA3 reporter, 5-FOA selection, pilot screen (AID 869;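 active = inhibition over a set limit, the all-compound mean plus 3 SD, in both replicate runs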;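 note: 0% = DMSO wells with no growth and 100% = 10 µM 1-NA-PP1 with full growth; RAM network block rescues cells from 5-FOA so hits raise OD615 growth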); settings: S. cerevisiae dse1pr::URA3 5-FOA growth, OD615, 2 d; at 10 µM; stronger effect = higher value; strain carries analog-sensitive mutant Cbk1 kinase
[15] = RAM signaling pathway blockade in yeast – S. cerevisiae, Pdr1DBD-CYC8 efflux-inhibited sensitized strain, primary screen (AID 1298;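 active = RAM network inhibition above 8.4% in each of two replicates, 3 SD over the compound average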;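 note: 0% = DMSO untreated cells without growth and 100% = 10 µM 1-NA-PP1 full growth; higher means more yeast growth rescued from 5-FOA killing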); settings: S. cerevisiae cbk1-as DSE1-URA3 strain, 5-FOA growth OD615, 2 d; at 50 µM; stronger effect = higher value
[16] = H69AR cells + 2 uM doxorubicin, measured here: viability with 2 uM doxorubicin, stronger effect = lower value
[17] = H69AR cells, compound alone cytotoxicity

Sequence of Receptor tyrosine-protein kinase erbB-2 (Homo sapiens) (P04626 whole entry, looked up): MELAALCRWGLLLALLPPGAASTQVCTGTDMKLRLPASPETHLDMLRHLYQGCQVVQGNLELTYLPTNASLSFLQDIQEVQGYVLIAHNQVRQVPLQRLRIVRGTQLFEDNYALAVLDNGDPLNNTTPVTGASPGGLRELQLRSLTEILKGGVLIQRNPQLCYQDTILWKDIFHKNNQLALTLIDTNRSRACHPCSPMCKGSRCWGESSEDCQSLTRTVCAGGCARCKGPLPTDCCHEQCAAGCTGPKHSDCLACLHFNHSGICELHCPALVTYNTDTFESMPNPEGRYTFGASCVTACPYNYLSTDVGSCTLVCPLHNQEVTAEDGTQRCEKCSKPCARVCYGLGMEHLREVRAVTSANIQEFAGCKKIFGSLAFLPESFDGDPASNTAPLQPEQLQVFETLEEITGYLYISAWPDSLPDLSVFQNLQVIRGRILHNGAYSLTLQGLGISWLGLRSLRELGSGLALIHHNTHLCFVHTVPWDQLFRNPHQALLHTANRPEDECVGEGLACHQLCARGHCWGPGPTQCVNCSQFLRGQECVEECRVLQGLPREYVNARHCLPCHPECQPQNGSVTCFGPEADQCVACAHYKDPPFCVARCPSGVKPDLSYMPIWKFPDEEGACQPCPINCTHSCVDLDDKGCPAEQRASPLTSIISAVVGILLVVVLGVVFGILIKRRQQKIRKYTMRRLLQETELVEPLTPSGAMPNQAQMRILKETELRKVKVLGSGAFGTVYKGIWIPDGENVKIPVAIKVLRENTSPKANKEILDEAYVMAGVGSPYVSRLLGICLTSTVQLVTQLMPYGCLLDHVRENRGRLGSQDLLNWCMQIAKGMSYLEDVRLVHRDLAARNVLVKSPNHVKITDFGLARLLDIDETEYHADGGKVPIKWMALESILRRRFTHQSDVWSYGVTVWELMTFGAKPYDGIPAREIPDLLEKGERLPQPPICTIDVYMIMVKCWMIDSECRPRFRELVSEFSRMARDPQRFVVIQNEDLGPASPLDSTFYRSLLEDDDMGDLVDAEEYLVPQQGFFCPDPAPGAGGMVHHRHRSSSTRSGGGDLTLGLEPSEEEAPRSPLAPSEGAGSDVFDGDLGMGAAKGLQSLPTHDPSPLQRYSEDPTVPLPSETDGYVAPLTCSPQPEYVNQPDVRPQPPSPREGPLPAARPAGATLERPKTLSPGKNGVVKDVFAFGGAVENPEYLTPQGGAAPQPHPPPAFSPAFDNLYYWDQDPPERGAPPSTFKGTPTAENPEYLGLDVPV

SMILES	viability [1]	Her2 level [2]	viability [3]	viability [4]	viability [5]	differential viability (reversal) ([6]; H69AR cells + 2 uM doxorubicin)	viability [6, 16]	viability [6, 17]	inhibition [7]	inhibition [8]	growth inhibition [9]	growth inhibition [10]	viability increase [11]	viability [12]	viability [13]	inhibition [14]	RAM network inhibition [15]
O=C1NC2(Nc3ccccc31)C(=O)Nc1ccccc12 (stereo not given)	99%	83% (inactive)	99% (inactive)	86.8% (inactive)	156% (inactive)	58.3% (inactive)	97.3%	156%	-4.86% (inactive)	-3.44% (inactive)	0.15% (inactive)	-6.17% (inactive)	-3.77% (inactive)	98.8% (inactive)	85.2% (inactive)	1.85% (inactive)	2.35% (inactive)
CC(C)(NC(=O)N1CCCC1)c1cccc(C(C)(C)NC(=O)N2CCCC2)c1	98%	81.5% (inactive)	98% (inactive)	97.7% (inactive)	95.5% (inactive)	5.27% (inactive)	90.3%	95.5%	-4.42% (inactive)	-4% (inactive)	0.795% (inactive)	3.39% (inactive)	-0.99% (inactive)	100% (inactive)	97.4% (inactive)	0.535% (inactive)	0.88% (inactive)
COC(=O)CN(c1ccc(OC)cc1)S(=O)(=O)c1ccc(OC)c(OC)c1	89.5%	91% (inactive)	89.5% (inactive)	96.5% (inactive)	88.1% (inactive)	2.77% (inactive)	85.3%	88.1%	-0.78% (inactive)	-2.3% (inactive)	-13.7% (inactive)	-17% (inactive)	-1.06% (inactive)	98.5% (inactive)	99.5% (inactive)	1.75% (inactive)	4.96% (inactive)
COc1ccc(OC)c(C2=NOC(C(=O)Nc3cc(C)nn3-c3ccccc3)C2)c1 (stereo not given)	86.5%	106% (inactive)	86.5% (inactive)	114% (inactive)	95.2% (inactive)	9.74% (inactive)	85.5%	95.2%	-2.56% (inactive)	-0.33% (inactive)	-7.35% (inactive)	-4.62% (inactive)	0.16% (inactive)	94.2% (inactive)	94.9% (inactive)	1.83% (inactive)	7.22% (inactive)
CCOCCCNC(=O)Cn1ncc2c(=O)oc3ccccc3c21	95%	98% (inactive)	95% (inactive)	81.5% (inactive)	90.5% (inactive)	-3.42% (inactive)	93.9%	90.5%	1.79% (inactive)	-2.83% (inactive)	7.44% (inactive)	15.2% (inactive)	-0.6% (inactive)	101% (inactive)	94.3% (inactive)	-0.73% (inactive)	1.15% (inactive)
COc1ccc(CCNc2oc(COc3ccccc3Cl)nc2C#N)cc1OC	90%	87% (inactive)	90% (inactive)	56.8% (inactive)	92.2% (inactive)	-4.1% (inactive)	96.3%	92.2%	-1.6% (inactive)	-1.83% (inactive)	-10% (inactive)	-0.295% (inactive)	-1.73% (inactive)	88.5% (inactive)	73.2% (inactive)	1.5% (inactive)	2.3% (inactive)
COc1ccc(CNC(=O)c2cnc3n(c2=O)CCS3)cc1	81.5%	87.5% (inactive)	81.5% (inactive)	90.6% (inactive)	94.9% (inactive)	-3.02% (inactive)	97.9%	94.9%	-3.87% (inactive)	-2.17% (inactive)	5.72% (inactive)	4.27% (inactive)	-1.21% (inactive)	95.8% (inactive)	98.3% (inactive)	3.5% (inactive)	2.5% (inactive)
Cn1c(=O)c2c(nc3sccn32)n(C)c1=O	106%	109% (inactive)	106% (inactive)	112% (inactive)	87.7% (inactive)	-1.71% (inactive)	89.4%	87.7%	-3.51% (inactive)	-4.1% (inactive)	-7.3% (inactive)	-10.3% (inactive)	-1.33% (inactive)	101% (inactive)	99.4% (inactive)	1.48% (inactive)	2.73% (inactive)
O=C(NCCN1CCOCC1)c1ccc2c(c1)N(Cc1ccccc1F)C(=O)CS2	94%	100% (inactive)	94% (inactive)	95% (inactive)	92.6% (inactive)	-7.79% (inactive)	100%	92.6%	-6.4% (inactive)	1.59% (inactive)	7.73% (inactive)	7.02% (inactive)	1.73% (inactive)	102% (inactive)	102% (inactive)	1.9% (inactive)	1.89% (inactive)
COc1ccc(C)cc1S(=O)(=O)N1CCN(S(=O)(=O)c2cc(C)ccc2OC)CC1	110%	114% (inactive)	110% (inactive)	96.5% (inactive)	95% (inactive)	-0.24% (inactive)	95.2%	95%	-5.47% (inactive)	-9.03% (inactive)	-15.6% (inactive)	-26.2% (inactive)	-0.01% (inactive)	93.8% (inactive)	90.9% (inactive)	2.31% (inactive)	3% (inactive)
